Source: PubChem
Most compounds without a hit are left out; they make up all but 2.8% or so of the library.
SENP8 block-1 – human SENP8 protease inhibitors, primary screen, biochemical, fluorescence, Nedd8 protein substrate, uHTS. inhibition, % at 20 µM. recombinant SENP8. Sentrin-specific protease 8 (Homo sapiens), Q96LD8. hit rate 0.64% among 360,000. AID 602440, 2012; in the data active = inhibition mostly above about 40%, no sharp cut-off; inactive = mostly below about 27%
SENP7 block – SENP7 protease inhibitors, primary screen, biochemical, luminescence, uHTS; recombinant SENP7, Z-RLRGG-aminoluciferin luminescence, 40 min; inhibition, % at 5 µM; AID 434973, 2010; hit rate 1.5% among 330,000; Sentrin-specific protease 7 (Homo sapiens), Q9BQF6;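 active = inhibition above about 50% at the single test dose, limit read from the data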;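 also: plate controls were DMSO with enzyme for no effect and no enzyme buffer wells for full effect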
SENP8 block-2 – SENP8 protease inhibitors, primary screen, biochemical, luminescence | inhibition, % at 10 µM | Sentrin-specific protease 8 (Homo sapiens), Q96LD8 | AID 2540, 2010 | hit rate 1.2% among 330,000 | purified SENP8, Z-RLRGG-aminoluciferin cleavage; in the data active = inhibition above about 50%
SENP6 block – SENP6 protease inhibitors, primary screen, biochemical, luminescence, uHTS; Sentrin-specific protease 6 (Homo sapiens), Q9GZR1; Recombinant SENP6 catalytic domain, aminoluciferin luminescence; inhibition, % at 10 µM; hit rate 1.8% among 330,000;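 active = inhibition above about 50% at the single tested dose, limit read from the data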;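 also: plate controls were DMSO wells with enzyme for no effect and DMSO wells lacking enzyme for full effect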
Target sequence (Q9GZR1 628-1112 limits assumed): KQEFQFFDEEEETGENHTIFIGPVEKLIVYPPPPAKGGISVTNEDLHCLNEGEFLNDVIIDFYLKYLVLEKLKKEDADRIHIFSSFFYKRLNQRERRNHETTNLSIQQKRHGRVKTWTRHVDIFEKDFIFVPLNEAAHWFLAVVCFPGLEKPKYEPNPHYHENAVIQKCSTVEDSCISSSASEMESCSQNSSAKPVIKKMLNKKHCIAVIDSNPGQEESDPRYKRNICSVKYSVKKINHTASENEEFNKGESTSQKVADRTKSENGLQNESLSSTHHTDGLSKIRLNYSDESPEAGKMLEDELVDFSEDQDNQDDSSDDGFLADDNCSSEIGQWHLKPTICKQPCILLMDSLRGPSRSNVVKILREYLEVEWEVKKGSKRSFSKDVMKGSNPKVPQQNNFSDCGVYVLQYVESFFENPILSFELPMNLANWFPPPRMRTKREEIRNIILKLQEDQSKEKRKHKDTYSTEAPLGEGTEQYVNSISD
Platelet DG rel – inhibitors of platelet dense granule secretion, primary screen, cell-based, MLPCN, human platelets; human platelet-rich plasma, SFLLRN dense granule ATP release, luminescence; inhibition, %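 (compounds screened at 7.5 µM in platelet-rich plasma)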; hit rate 0.22% among 300,000; AID 1663, 2009;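 active = mean replicate score, as percent of positive control, at or above 50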
HSP90 refold inh – HSP90 inhibitors, primary screen, cell lysate, luminescence. hit rate 0.91% among 290,000. AID 1789, 2009. Rabbit reticulocyte lysate, luciferase refolding luminescence, 3 h. inhibition, % at 5.6 µM;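 active = inhibition above the screen-wide mean plus 3 SD, computed separately per campaign, cut at about 16% in these data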;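 also: 0% = DMSO wells and 100% = 60 µM geldanamycin wells; inhibitors lower the luminescence because luciferase stays unfolded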
SENP8 inh conf – human SENP8 protease inhibitors, confirmation, biochemical, Nedd8 protein substrate, single concentration. shares compounds with SENP8 block-1. purified SENP8, Nedd8-AMC/pro-Nedd8 cleavage fluorescence, 30 min. inhibition, % at 25 µM. hit rate 15% among 1,400. AID 624319, 2012; in the data active = inhibition mostly above about 39%, no sharp cut-off; inactive = mostly below about 34%
Starred values were filed as active, the others as inactive; / = no result shown; ! = a repeat was not active.

SMILES | SENP8 block-1 | SENP7 block | SENP8 block-2 | SENP6 block | Platelet DG rel | HSP90 refold inh | SENP8 inh conf
CCOC(=O)c1cc([N+](=O)[O-])cc([N+](=O)[O-])c1Sc1ncnc2nc[nH]c12 | 63* | / | / | / | / | / | 34
Cc1ccc2c(c1)S/C(=C\c1cccc[n+]1C)N2CCO | 17 | -1 | -2 | 18 | -1 | -2 | /
CC(Nc1nc(-c2cccc(Br)c2)cs1)c1nc2cc(Cl)c(N3CCCCC3)cc2n1CCOCCO (stereo not given) | -2 | 7 | 7 | 7 | 2 | -2 | /
COc1ccc(-c2cn3c(n2)CCC3)cc1 | 8 | 16 | -1 | 23 | 5 | -2 | /
COc1ccc(-c2cc(=O)[nH]c(=O)[nH]2)cc1 | -4 | -1 | 2 | -4 | -4 | 2 | /
COc1cc(=O)n(C)c2c(O)cccc12 | 56* | -1 | -5 | -15 | -1 | 4 | 0
CC1=NCCN1S(=O)(=O)c1cc(Cl)ccc1Cl | 48* | -8 | -3 | -8 | 0 | 1 | 9
COc1cc(CC(=O)OCC(=O)Nc2cc([N+](=O)[O-])ccc2Cl)cc(OC)c1OC | 40* | 8 | -1 | -6 | 7 | 3 | 8
O=C(CN(C1CCCCC1)S(=O)(=O)c1ccc(F)cc1)NCC1CCCO1 (stereo not given) | 46* | / | / | / | / | / | 23
O=C(NCc1ccc(Cl)c(Cl)c1)c1cc(C2CCCCN2C(=O)c2ccccc2)on1 (stereo not given) | 8 | / | / | / | / | / | /
C#CCNC(=O)c1csc([C@@H]2O[C@H](CO)[C@@H](O)[C@H]2O)n1 | 7 | / | / | / | / | / | /
CN(C)S(=O)(=O)c1cccc(NC(=O)CCNC(=O)Nc2ccccc2)c1 | 42* | 5 | -4 | -4 | / | / | 8
O=C(C[n+]1ccc(/C=N/O)cc1)N1CCCCC1 | 10 | 5 | -3 | -25 | -1 | -1 | /
CCOc1ccc(N(Cc2cc3cc(C)ccc3[nH]c2=O)S(=O)(=O)c2ccccc2)cc1 | -85 | -6 | -5 | -9 | 8 | 2 | /
N#Cc1ccc(N2Cc3ccccc3C2=NC(=O)c2cccnc2Cl)cc1 | -18 | 11 | -1 | 27 | 6 | -2 | /
CCN1CCN(Cc2ccc(NC(=O)c3ccc(C)c(NC(=O)c4ccno4)c3)cc2C(F)(F)F)CC1 | 8 | 15 | -12 | -5 | 3 | / | /
Cc1ccc(C(=O)c2coc3cc([N+](=O)[O-])c(O)c([N+](=O)[O-])c23)cc1 | 47* | 1 | -12 | 9 | -1 | 0 | 23
O=C(NC(=S)Nc1cccc(O)c1)C1CCCCC1 | 13 | 7 | 0 | 8 | / | / | /
Cc1ccc(NC(=O)c2ccc(N3CCOCC3)c([N+](=O)[O-])c2)cc1S(=O)(=O)N1CCOCC1 | 44* | 7 | -3 | -3 | -12 | 3 | 30
CCN(c1ccccc1)S(=O)(=O)c1ccc(OC)c(NC(=O)COc2ccc(C(C)=O)cc2)c1 | 1 | 4 | 3 | -3 | 24 | / | /
COc1cc(SC#N)ccc1N=Cc1c(C)[nH]n(-c2ccc(C)c(C)c2)c1=O | 26 | 2 | 3 | 5 | 2 | 14 | /
Cc1cccc(NC(=O)c2cc(S(=O)(=O)N3CCc4ccccc43)cn2C)c1 | 3 | -1 | 11 | 17 | 0 | 0 | /
COC(=O)Nc1ccc(S(=O)(=O)NC2CCS(=O)(=O)C2)cc1 (stereo not given) | 45* | 6 | 6 | 20 | -1 | 0 | 32
COCCCNC(=O)C1=CCN(S(=O)(=O)c2ccc(OC)cc2)CC1 | 3 | 16 | -7 | -7 | -2 | -6 | /
COc1ccc(C(=O)NC(=S)NCc2ccco2)cc1 | 17 | -8 | -10 | -27 | 8 | -2 | /
N#C/C(=C/c1ccc(-c2cc(C(=O)O)cc(C(=O)O)c2)o1)c1nc2ccccc2s1 | / | 3 | 3 | -19 | 20 | 2 | /
